This passage reports AC50 and activity, negative = inhibition results from PubChem BioAssay AID1851 (National Center for Advancing Translational Sciences (NCATS), 2009).

Molecules are shown by their SMILES. Hit rate of the full screen: of about 16,000 compounds, about 5,800 (36%) were called active. Not shown: some 23% with an inconclusive outcome. This is one part of the list. Values without a mark were called inactive. The call rests on the fitted dose curve; in most records, active means well fitted curve in the direction sought with a large enough effect; inconclusive means small, poorly fitted or top-dose-only effect, or effect the other way; inactive means no such curve, though single readings can be large or run the other way.
On the % scale 0 is the no-effect control and ±100 the full control effect.

The assay deals with Cytochrome P450 2C19 (Homo sapiens) (UniProt P33261). Briefly: Cytochrome panel assay with activity outcomes. The note with it: recombinant CYP, pro-luciferin dealkylation, luminescence, p450-cyp2c19; series mostly up to 57.1 µM.
Sequence of Cytochrome P450 2C19 (Homo sapiens) (P33261 whole entry, looked up): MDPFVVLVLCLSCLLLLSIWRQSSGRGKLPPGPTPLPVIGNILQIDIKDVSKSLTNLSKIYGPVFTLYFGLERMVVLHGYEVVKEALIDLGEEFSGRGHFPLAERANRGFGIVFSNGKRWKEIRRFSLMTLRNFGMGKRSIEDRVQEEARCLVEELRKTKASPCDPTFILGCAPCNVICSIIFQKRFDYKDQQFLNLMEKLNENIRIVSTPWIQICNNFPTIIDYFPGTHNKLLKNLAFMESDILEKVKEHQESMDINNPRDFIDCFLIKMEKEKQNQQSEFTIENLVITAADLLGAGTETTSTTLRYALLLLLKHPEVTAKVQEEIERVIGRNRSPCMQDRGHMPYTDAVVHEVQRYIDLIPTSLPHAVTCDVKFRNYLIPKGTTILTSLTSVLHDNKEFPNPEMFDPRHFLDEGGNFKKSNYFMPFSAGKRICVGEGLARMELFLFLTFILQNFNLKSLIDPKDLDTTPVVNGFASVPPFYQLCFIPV
In the case of `O=C(O)C1=CCCNC1`, the AC50 (commonly the midpoint of the concentration-response curve, whichever way the signal moves) was “inactive”.
As to `Cc1cc(O)c(C(C)C)cc1CN1CCCCC1`, the activity, negative = inhibition is 32.6% [at 11.4 µM].
For the compound `c1ccc(-c2ccc(N3CC4(CCNCC4)C3)cc2)cc1`, the AC50 result was “inactive”.
Same read-out and setting: under `O=C(c1cnccn1)N1CCC2(CC1)CCN(c1ccccc1)CC2` stands “inactive”.
With `CCC/C=C(\CCC)C(NP(=O)(c1ccccc1)c1ccccc1)c1ccc(-c2ccccc2)cc1` (stereo not given), the AC50 was 7.94 µM (active).
The same measure, in the same setting: under `O=c1cc(CN2CCN(c3ccc(F)cc3)CC2)c2cc3c(cc2o1)CCCC3` stands “inactive”.
Regarding `O=C(Nc1ccc2c(c1)OCCO2)c1cc2sccc2n1Cc1ccccc1`, the AC50 was 3.16 µM (active).
On the same count and under the same terms, as for `CCOCCCn1cnc2c([nH]c3cc(OC)ccc32)c1=O`, the figure is 1.41 µM (active).
The same measure, in the same setting: under `O=C(c1ccccc1)c1c[nH]c(C(=O)NCc2cccnc2)c1` stands 14.1 µM (active); under `O=C(c1ccco1)N1CCC2(CCCN(Cc3ccncc3)C2)CC1`, 10 µM (active); under `Cn1c(=O)cc(SCC(=O)NCCN2CCN(c3ccccc3F)CC2)c2cc(Cl)ccc21`, 11.2 µM (active).
Take `O=CN1CCN(C[C@H](O)CN2CCCCC2)CC1`: the activity, negative = inhibition was 10.2% [at 11.4 µM].
As to `C/C(=N/NC(=O)c1cccs1)c1ccc(NC(=O)COc2ccc(Cl)cc2Cl)cc1`, the AC50 is 14.1 µM (active).
Still for that read-out and setting: under `O=c1[nH][nH]c(C(F)(F)F)c1C=Nc1ccccc1` stands “inactive”; under `N#Cc1cccc(NC(=O)N2CCCC3(CCN(C(=O)c4csnn4)CC3)C2)c1`, “inactive”.
Turning to `Cc1cc(C2CCCCC2)n(O)c(=O)c1`, the activity, negative = inhibition is -32.4% [at 25.6 µM].
Consider `C=CC[C@@H]1C=C[C@H](ON=C(C)C)[C@H](CO)O1`, for which the activity, negative = inhibition was -4.34% [at 11.4 µM].
`Cc1cc(=O)oc2cc(O)ccc12`: the AC50 result was “inactive”.
Still for that read-out and setting: under `Cc1sc(=NC(=O)c2ccco2)n(C)c1-c1ccccc1` stands 8.91 µM (active); under `Cc1ccc(S(=O)(=O)/N=C2/NC(=O)/C(=C/c3cccnc3)S2)cc1`, 2.24 µM (active).
With `Cn1c(=O)[nH]c(=O)c2c1nc(CN(Cc1ccccc1)Cc1ccccc1)n2CCN1CCOCC1`, the AC50 was 14.1 µM (active).
Same read-out and setting: under `O=c1cc(N2CCOCC2)oc2c(-c3ccccc3)cccc12` stands “inactive”.
Same read-out and setting: as for `CC(Cc1ccccc1)C(=O)NCc1ccccn1` (stereo not given), the entry is “inactive”; as for `COc1cccc(NC(=O)c2cc(-c3cccnc3)nc3c(Cl)cccc23)c1`, 6.31 µM (active).
In the case of `Cc1noc(C)c1-c1ccc2ncnc(NCc3cccnc3)c2c1`, the AC50 was 0.02 µM (active).
The same measure, in the same setting: as for `COc1ncnc(NS(=O)(=O)c2ccc(N)cc2)c1OC`, the entry is “inactive”.
Same read-out and setting: under `CN1c2ccccc2C(C)(C)C12C=Nc1c(cc(N3CCOCC3)c3ccccc13)O2` (stereo not given) stands 3.55 µM (active); under `O=S1(=O)CCN(c2ccccc2CC(c2c[nH]c3ccccc23)c2c[nH]c3ccccc23)CC1`, 3.16 µM (active); under `O=C(O)c1nc(-c2ccccc2)[nH]c1C(=O)O`, 3.16 µM (active).
Still for that read-out and setting: under `S=C(NCc1ccco1)N1CCN(Cc2ccco2)CC1` stands 15.8 µM (active); under `FC(F)(F)c1ccccc1-c1ccc2ncnc(NC3CCNCC3)c2c1`, 3.98 µM (active).
`c1cncc(CNc2ncncc2-c2ccc3c(c2)OCO3)c1`: the AC50 was 0.2 µM (active).
On the same count and under the same terms, under `Cc1nc(SCC(=O)Nc2ccc(N3CCOCC3)cc2)nc(C)c1C` stands 25.1 µM (active).
Regarding `CCOc1cc(CNCCc2ccc(S(N)(=O)=O)cc2)cc(Cl)c1OCc1ccccc1`, the AC50 is 3.55 µM (active).
Turning to `N#C/C(=C\c1ccc(O)c(O)c1)C(=O)NCCc1ccccc1`, the AC50 result is “inactive”.
Regarding `Cc1ccc2ccccc2c1CSc1nc(N)nc2c1ncn2CC(C)C`, the AC50 was 3.98 µM (active).
On the same count and under the same terms, as for `COc1cc(C2C(C#N)=C(N)N(c3sc4c(c3C#N)CCCC4)C3=C2C(=O)CC(C)(C)C3)cc(OC)c1OC` (stereo not given), the figure is 10 µM (active); as for `N#C/C(=C\c1ccc(N2CCCC2)c([N+](=O)[O-])c1)c1nc2ccccc2[nH]1`, 1 µM (active); as for `CCCCCOc1ccc(OC(=O)c2ccncc2)cc1`, 3.16 µM (active).
Still for that read-out and setting: as for `CCC(=O)Nc1nnc(C(C)(C)C)s1`, the entry is “inactive”; as for `CN[C@@H]1[C@H](O[C@H]2[C@@H](O[C@@H]3[C@@H](O)[C@@H](O)[C@@H](N=C(N)N)[C@@H](O)[C@@H]3N=C(N)N)O[C@@H](C)[C@]2(O)CO)O[C@H](CO)[C@@H](O)[C@@H]1O`, “inactive”.
The same measure, in the same setting: under `Cc1cccc(-n2cccc2)c1C#N` stands 17.8 µM (active).
In the case of `CC1CCN(C(NC(=O)c2ccco2)C(=O)c2ccccc2)CC1` (stereo not given), the AC50 is 2 µM (active).
The same measure, in the same setting: under `N[C@H](CCC(=O)NCS(=O)(=O)O)C(=O)O` stands “inactive”.
For `Clc1ccc(Cn2c(CN3CCCC3)nc3ccccc32)cc1`, the AC50 is 0.2 µM (active).
Turning to `C=C[C@]1(C)C[C@H](OC(=O)CO)[C@]2(C)C3C(=O)CC[C@]3(CC[C@H]2C)[C@H](C)[C@H]1O` (stereo not given in full), the activity, negative = inhibition was -15.4% [at 11.4 µM].
Still for that read-out and setting: under `O=C(O)[C@H]1[C@H](C(=O)O)[C@H](C(=O)O)C[C@@H]1C(=O)O` stands 24.8% [at 11.4 µM].
As to `c1cncc(-c2cncnc2NC2CCNCC2)c1`, the AC50 entry was “inactive”.
In the case of `Cc1nc2ncnn2c(C)c1CCC(=O)NCCC1=CCCCC1`, the AC50 entry was “inactive”.
`CC(C)[C@@H]1NC(=O)[C@H](CCCCN)NC(=O)[C@H](Cc2c[nH]c3ccccc23)NC(=O)[C@H](Cc2ccc(O)cc2)NC(=O)[C@H](C)N(C)C(=O)[C@H](Cc2ccccc2)NC1=O`: the AC50 result is “inactive”.
On the same count and under the same terms, under `COCCn1c(=O)c(-c2ccc(OC)cc2)nc2cnc(N3CCOCC3)nc21` stands “inactive”.
For `CSc1c(-c2ccccc2)nc2ccc(Cl)cc2c1C(=O)O`, the AC50 result was “inactive”.
On the same count and under the same terms, under `Cc1nnc(C)n1/N=C/c1ccc(-c2ccccc2)cc1` stands “inactive”; under `CCOC(=O)c1[nH]c(C(=O)O)c(CCC(=O)OC)c1C`, “inactive”.
Still for that read-out and setting: under `OC(CNCc1ccc(F)cc1)(c1ccc(F)cc1)c1ccc(F)cc1` stands 7.94 µM (active); under `COc1ccccc1NC(=O)[C@H](COCc1ccccc1)NC(=O)OC(C)(C)C`, 3.55 µM (active).
On the same count and under the same terms, under `N#Cc1c(NC(=O)CCN2C(=O)c3ccccc3C2=O)oc(-c2ccccc2)c1-c1ccccc1` stands 3.16 µM (active); under `CC1=c2c(oc3cc(O)c(Nc4c(C)cc(O)cc4O)c(C)c23)=CC(=O)C1=Nc1c(C)cc(O)cc1O`, 3.16 µM (active); under `COC(=O)CCC(=O)NNC(=O)c1ccc(Br)cc1`, “inactive”.
As to `CO/N=C(\C)CCN1CCCCc2nc(C)c(C)cc21`, the activity, negative = inhibition is -22.3% [at 11.4 µM].
As for `CN(C)c1ncc2ncc(=O)n(C)c2n1`, the AC50 entry is “inactive”.
Same read-out and setting: under `CC(C)NNC(=O)c1ccncc1` stands “inactive”.
Still for that read-out and setting: as for `COc1ccc(OCc2nnc(SCC(=O)N3c4ccccc4Sc4ccc(Cl)cc43)o2)cc1`, the figure is 6.31 µM (active).
Regarding `COc1ccccc1NC(=O)CN1CCC(C(=O)c2ccc(F)cc2)CC1`, the AC50 is 5.01 µM (active).
On the same count and under the same terms, under `CCCCN(C)C(=O)c1coc(=O)c2ccccc12` stands “inactive”; under `O=C(OCn1ncc(Cl)c(Cl)c1=O)c1cccc(C(F)(F)F)c1`, 2.24 µM (active); under `CCC(=O)Nc1ccc(C(=O)CSc2nnc(-c3ccc(O)cc3)n2CC2CCCO2)cc1OC` (stereo not given), “inactive”.
In the case of `COc1[nH]c2ccc(F)cc2c1C(=O)OCC1CCN(CCNS(C)(=O)=O)CC1`, the AC50 entry was “inactive”.
With `Fc1ccc(-c2cnc(-c3cccs3)o2)cc1`, the AC50 was 6.31 µM (active).
Turning to `O=C(O)CNC(=O)[C@@H](CS)Cc1ccccc1`, the AC50 entry is “inactive”.
Take `COc1cc(C2C(C#N)=C(N)OC3=C2C(=O)CCC3)c([N+](=O)[O-])cc1OC` (stereo not given): the AC50 entry is “inactive”.
For the compound `CC(=O)Nc1ccc2c(c1)/C(=C/c1ccc([N+](C)(C)C)cc1)c1ccccc1-2`, the activity, negative = inhibition is -19.5% [at 11.4 µM].
Consider `O=C(CSc1nnnn1-c1ccccc1)NCc1cccs1`, for which the AC50 is 0.891 µM (active).
For the compound `Cc1ccc(-n2nnnc2Sc2nc([N+](=O)[O-])nn2C)cc1C`, the AC50 was 3.98 µM (active).
As to `CC(=O)N1CCC2(CCCN(c3ccccc3)C2)CC1`, the AC50 was 25.1 µM (active).
`O=C(NOC(=O)c1cc(Br)ccc1Cl)c1cccs1`: the AC50 entry was “inactive”.
Still for that read-out and setting: under `Cc1cccc(CCNc2nc3ccccc3n3nnnc23)c1` stands 1.58 µM (active); under `COc1c(/C=N/Nc2ccc([N+](=O)[O-])cc2[N+](=O)[O-])c(C)nn1-c1ccccc1`, “inactive”; under `CN1CCN(c2ccc([N+](=O)[O-])cc2NC(=O)c2ccccc2Cl)CC1`, “inactive”.
Same read-out and setting: as for `Cc1cc(C(=O)CSC(=S)SC(C)(C)C)ccc1Cl`, the figure is 1 µM (active); as for `CC(/C=N/NC(=O)c1cccc([N+](=O)[O-])c1)=C\c1ccccc1`, “inactive”.
For the compound `C=C(C)COc1ccc2c(c1)CCC1C2CC[C@]2(C)C(=O)/C(=N/O)CC12` (stereo not given in full), the activity, negative = inhibition was 19.2% [at 11.4 µM].
With `CC(C)COCC1CC2(CC(C)(c3csc(N)n3)OC2=O)C(=O)O1` (stereo not given), the AC50 was 15.8 µM (active).
Take `COc1ccc2c(c1)N(C[C@@H](C)CN(C)C)c1ccccc1S2`: the AC50 result was “inactive”.
In the case of `CCN(Cc1ccccc1)Cc1cccc([N+](=O)[O-])c1`, the AC50 is 5.62 µM (active).
Take `Cc1nn(-c2ccc(Cl)cc2)c2sc(C(=O)c3c(N)n(C)c(=O)n(C)c3=O)cc12`: the AC50 result is “inactive”.
For the compound `CN(Cc1ccco1)c1nc(-c2ccccc2C(F)(F)F)nc2ccccc12`, the AC50 is 7.94 µM (active).
On the same count and under the same terms, as for `O=C(c1cccc(F)c1)N1CCC2(CCN(Cc3nccs3)CC2)CC1`, the figure is 1.58 µM (active).
Consider `CCOC(=O)NCc1ccc2c(c1)cc(C)n2C`, for which the AC50 was 15.8 µM (active).
As to `Cc1c(S(=O)(=O)O)ccc(N=Nc2c(O)c(C(=O)O)cc3ccccc23)c1Cl`, the activity, negative = inhibition was 14.5% [at 11.4 µM].
